Measured values: PubChem BioAssay AID1159580 (chemical genetic matrix, 2015)
“And” between values parts separate entries of the source, which are not always exact repeats. Identical values can stand only once. Among all 5,500 compounds or so, about 2,000 (36%) were called active. Inconclusive results (about 18%) are left out. Cut-off read from the data, not from the text of the source: active = normalized growth mostly below about 0.91 (no sharp cut-off); inconclusive = no clear call, values can overlap the other calls; inactive = mostly above about 0.92. Some of the results follow.

Assay: chemical genetic growth profiling, strain panel (AID 1159580);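 note: tested at 20 µM; growth read once vehicle control cultures reached saturation at 30 °C; 1 = growth at the plate median or of vehicle wells; lower values mean less growth of the strain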
Conditions: S. cerevisiae deletion strains, growth OD

Measured: normalized growth

Oc1c(Br)cc(Br)c2cccnc12
active: locus YAL013W, strain DEP1, hits give low values 0.0586 | locus YAL021C, strain ccr4, hits give low values 0.0663 | locus YAL026C, strain drs2, hits give low values 0.0631 | locus YAL030W, strain snc1, hits give low values 0.055 | locus YBL061C, strain skt5, hits give low values 0.0586 | locus YBR009C, strain hhf1, hits give low values 0.0623 | locus YBR021W, strain FUR4, hits give low values 0.0949 | locus YBR023C, strain chs3, hits give low values 0.0634 | locus YBR171W, strain sec66, hits give low values 0.0756 | locus YBR229C, strain ROT2, hits give low values 0.0506 | locus YBR231C, strain swc5, hits give low values 0.0629 | locus YBR279W, strain paf1, hits give low values 0.0612 | locus YCL011C, strain gbp2, hits give low values 0.0575 | locus YCL016C, strain dcc1, hits give low values 0.0701 | locus YCL029C, strain bik1, hits give low values 0.07 | locus YCL061C, strain MRC1, hits give low values 0.0647 | locus YCL069W, strain vba3, hits give low values 0.0645 | locus YCR088W, strain abp1, hits give low values 0.0595 | locus YDL005C, strain med2, hits give low values 0.0726 | locus YDL035C, strain GPR1, hits give low values 0.0512 | locus YDL040C, strain nat1, hits give low values 0.0563 | locus YDL074C, strain BRE1, hits give low values 0.0885 | locus YDL101C, strain DUN1, hits give low values 0.0585 | locus YDL134C, strain PPH21, hits give low values 0.0526 | locus YDL185W, strain tfp1, hits give low values 0.0677 | locus YDL192W, strain arf1, hits give low values 0.0671 | locus YDR001C, strain nth1, hits give low values 0.0572 | locus YDR069C, strain doa4, hits give low values 0.0693 | locus YDR101C, strain arx1, hits give low values 0.0674 | locus YDR137W, strain rgp1, hits give low values 0.107 | locus YDR150W, strain NUM1, hits give low values 0.0621 | locus YDR159W, strain sac3, hits give low values 0.0892 | locus YDR162C, strain NBP2, hits give low values 0.0492 | locus YDR195W, strain ref2 0.126 | locus YDR297W, strain sur2, hits give low values 0.0575 | locus YDR318W, strain mcm21, hits give low values 0.071 | locus YDR334W, strain swr1, hits give low values 0.0608 | locus YDR335W, strain msn5, hits give low values 0.0583 | locus YDR388W, hits give low values 0.0637 | locus YDR392W, strain spt3, hits give low values 0.0808 | locus YDR502C, strain sam2, hits give low values 0.0753 | locus YEL003W, strain gim4, hits give low values 0.0546 | locus YEL037C, strain rad23, hits give low values 0.0573 | locus YEL061C, strain CIN8 (second series), hits give low values 0.145 | locus YEL061C, strain CIN8, hits give low values 0.05 | locus YER015W, strain faa2, hits give low values 0.0595 | locus YER016W, strain bim1, hits give low values 0.0608 | locus YER110C, hits give low values 0.0879 | locus YER111C, strain swi4, hits give low values 0.0694 | locus YER155C, strain BEM2 (second series), hits give low values 0.0894 | locus YER155C, strain BEM2, hits give low values 0.0691 | locus YER167W, strain BCK2, hits give low values 0.0561 | locus YFR010W, strain ubp6, hits give low values 0.0731 | locus YGL078C, strain dbp3, hits give low values 0.0674 | locus YGL086W, strain mad1, hits give low values 0.0628 | locus YGL167C, strain pmr1, hits give low values 0.079 | locus YGL173C, strain kem1, hits give low values 0.0675 | locus YGL227W, strain vid30, hits give low values 0.0683 | locus YGL240W, strain doc1, hits give low values 0.0807 | locus YGL248W, strain PDE1, hits give low values 0.0474 | locus YGL253W, strain hxk2, hits give low values 0.0544 | locus YGR078C, strain PAC10, hits give low values 0.0525 | locus YGR135W, strain pre9, hits give low values 0.0723 | locus YGR229C, strain SMI1, hits give low values 0.0593 | locus YGR252W, strain gcn5, hits give low values 0.146 | locus YHR013C, strain ard1, hits give low values 0.115 | locus YHR027C, strain rpn1, hits give low values 0.0627 | locus YHR030C, strain SLT2, hits give low values 0.0528 and 0.107 | locus YHR079C, strain IRE1 (second series), hits give low values 0.0637 | locus YHR079C, strain IRE1, hits give low values 0.113 | locus YHR094C, strain hxt1, hits give low values 0.0678 | locus YHR129C, strain ARP1, hits give low values 0.059 | locus YHR142W, strain chs7, hits give low values 0.0809 | locus YHR200W, strain rpn10, hits give low values 0.0663 | locus YIL066C, strain RNR3, hits give low values 0.051 | locus YIL073C, strain SPO22, hits give low values 0.15 | locus YIL125W, strain kgd1, hits give low values 0.0707 | locus YIR030C, strain dcg1, hits give low values 0.0676 | locus YJL092W, strain hpr5, hits give low values 0.0584 | locus YJL095W, strain BCK1 (second series), hits give low values 0.0568 | locus YJL095W, strain BCK1, hits give low values 0.0606 and 0.106 | locus YJL115W, strain asf1, hits give low values 0.072 | locus YJL129C, strain trk1, hits give low values 0.0904 | locus YJL134W, strain LCB3, hits give low values 0.0513 | locus YJL154C, strain vps35, hits give low values 0.0576 | locus YJL164C, strain tpk1, hits give low values 0.0622 | locus YJL166W, strain qcr8, hits give low values 0.0631 | locus YJL168C, strain set2, hits give low values 0.0664 | locus YJL187C, strain SWE1 (second series), hits give low values 0.0507 | locus YJR043C, strain POL32, hits give low values 0.0636 | locus YJR066W, strain TOR1, hits give low values -4.7e-05
